Inconclusive results are not listed. The source made the active and inactive calls. How the source made its calls: active means hit-call score of the fitted dose curve at least 0.9, where 1 is the maximum; inconclusive means response in the unintended direction; inactive means score below 0.9.
molecular target: Nuclear receptor subfamily 1 group I member 3 (Homo sapiens) (UniProt Q14994); experiment: ATG_CAR_TRANS: Attagene TRANS-FACTORIAL HepG2 Assay for human Constitutive Androstane Receptor (CAR) (AID 2282969); conditions: HepG2 Attagene TRANS-FACTORIAL CAR reporter;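 further: activators raise reporter mRNA above DMSO so AC50 marks induction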
Sequence (Q14994 whole entry, looked up): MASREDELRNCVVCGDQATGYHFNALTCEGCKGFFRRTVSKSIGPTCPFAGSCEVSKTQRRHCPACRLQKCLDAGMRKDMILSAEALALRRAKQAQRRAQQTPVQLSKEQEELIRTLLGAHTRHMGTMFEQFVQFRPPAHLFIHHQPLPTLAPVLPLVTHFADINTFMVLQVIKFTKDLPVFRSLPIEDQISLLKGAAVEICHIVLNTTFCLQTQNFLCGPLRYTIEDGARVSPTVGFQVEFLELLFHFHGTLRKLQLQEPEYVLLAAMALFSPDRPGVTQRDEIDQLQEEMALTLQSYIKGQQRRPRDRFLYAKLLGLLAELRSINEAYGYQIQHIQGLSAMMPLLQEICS
Experimental: ATG_TRANS is a cell-based, multiplexed-readout assay that uses HepG2, a human liver cell line, with measurements taken at 24 hours after chemical dosing in a 24-well plate.ATG_CAR_TRANS is one of 30 assay component(s) measured or calculated from the ATG_TRANS assay. It is designed to make measurements of mRNA induction, a form of inducible reporter, as detected with fluorescence intensity signals by Reverse transcription polymerase chain reaction (RT-PCR) and Capillary electrophoresis technology.Data from the assay component ATG_CAR_TRANS was analyzed into 1 assay endpoint. This assay endpoint, ATG_CAR_TRANS, was analyzed in the positive analysis fitting direction relative to DMSO as the negative control and baseline of activity. Using a type of inducible reporter, measures of mRNA for gain-of-signal activity can be used to understand the reporter gene at the transcription factor-level as they relate to the gene NR1I3. Furthermore, this assay endpoint can be referred to as a primary readout, because this assay has produced multiple assay endpoints where this one serves a reporter gene function. To generalize the intended target to other relatable targets, this assay endpoint is annotated to the nuclear receptor intended target family, where the subfamily is non-steroidal.
Human liver HepG2 cells are transiently transfected with multiple reporter transcription units (MRTUs) in 6-well plates using FuGene 6 reagent (Roche; 3 ml FuGene/1 mg DNA). The MRTU constructs are regulated by a cis-regulating element (promoter). […] A major difference between the CIS and TRANS system is that in CIS activities of endogenous TFs are measured, whereas the TRANS assay evaluates changes in activities of exogenous, chimeric NR-Gal4 proteins. […] At the end of 24 hour incubation, total RNA was isolated using TriZol reagent (Invitrogen). The isolated RNA is then reverse-transcribed using oligo(dT) primer and Mo-MLV reverse transcriptase (Invitrogen) with DNAse I (Ambion) treatment for 30 min. The one-tenth of the produced cDNA was amplified by PCR using Taq DNA polymerase (Invitrogen) and two reporter sequence-specific primers. The PCR products were fluorescently labeled by primer extension with 6-arboxyfluorescein (6-FAM) 5'-labeled reporter sequence-specific primer (2 min at 95 C, 20 s at 68 C and 10 min at 72 C) and these products were digested with 5U of HpaI (New England Biolabs) for 2h at 37 C. The fragments were purified using Qiaquick PCR columns (Qiagen), analyzed on an ABI 3130xL genetic analyzer (Applied Biosystems) with peak positions identified by using a set of X-rhodamine (ROX)-labeled MapMarker1000 molecular weight standards (BioVentures). The raw capillary electrophoresis data was processed using Attagraph software (Attagene).

Row | Structure (SMILES) | outcome
1 | OC[C@H]1O[C@@H](O[C@H]2[C@H](O)[C@@H](O)[C@H](O)O[C@@H]2CO)[C@H](O)[C@@H](O)[C@H]1O | inactive
2 | O=C(O)c1ccccc1O | inactive
3 | C=C1CC/C=C(\C)CC[C@@H]2[C@@H]1CC2(C)C | inactive
4 | CC1=CCC(=C(C)C)CC1 | inactive
5 | CC(CO)c1ccccc1 (stereo not given) | inactive
6 | CCCCCCCCCCCCN1CCOCC1 | inactive
7 | CC(=O)c1ccc(O)cc1 | inactive
8 | CC(C)CCOC(=O)CC(C)C | inactive
9 | Nc1ccc(N)c([N+](=O)[O-])c1 | inactive
10 | CC1COC(=O)O1 (stereo not given) | inactive
11 | Cc1cc(N)n(-c2ccccc2)n1 | inactive
12 | C=CCOC(=O)/C=C\C(=O)OCC=C | inactive
13 | COc1ccc(OC)cc1 | inactive
14 | CCOC(=O)CC1(C)OCC(C)O1 (stereo not given) | inactive
15 | Cc1cc(O)c(C)c(C)c1O | inactive
16 | CCC(=O)OC(C)(C)C1CC=C(C)CC1 (stereo not given) | inactive
17 | CCCCCCCCSCc1cc(C)c(O)c(CSCCCCCCCC)c1 | inactive
18 | CC(C)C(=O)OCC=Cc1ccccc1 | inactive
19 | C=CC(C)CCCC(C)(C)O (stereo not given) | inactive
20 | CCCCCCCC(=O)N(C)C | inactive

Row | Structure (SMILES) | outcome
21 | CC(C)OB(OC(C)C)OC(C)C | inactive
22 | C=C(C)C(=O)OCCN(C)C | inactive
23 | CN(C)CCC=C1c2ccccc2CCc2ccccc21 | inactive
24 | CCC(C)(CCCC(C)C)OC(C)=O (stereo not given) | inactive
25 | CC(=O)Nc1cc(S(=O)(=O)O)cc2cc(S(=O)(=O)O)c(N=Nc3ccccc3)c(O)c12 | inactive
26 | C[C@H](CCC(=O)O)[C@H]1CC[C@H]2[C@@H]3CC[C@@H]4C[C@H](O)CC[C@]4(C)[C@H]3CC[C@]12C | inactive
27 | CCCC[N+](C)(CCCC)CCCC | inactive
28 | Nc1cc([N+](=O)[O-])ccc1C(=O)O | inactive
29 | N#CCCNCCC#N | inactive
30 | CC(=O)OC(C)(C)C1CC=C(C)CC1 (stereo not given) | inactive
31 | O=C(O)c1cc2ccccc2cc1O | inactive
32 | CCCCC1CCCCC(=O)O1 (stereo not given) | inactive
33 | CC12CCC(C1)C(C)(C)C2O (stereo not given) | inactive
34 | CCCCCC#CC(=O)OC | inactive
35 | NC(=O)c1cnccn1 | inactive
36 | CCC(C)(C)C1CCC(OC)CC1 (stereo not given) | inactive
37 | CCCCOCCOCCOCCO | inactive
38 | C1CCCNCC1 | inactive
39 | C[C@]12CC[C@@H]3c4ccc(O)cc4CC[C@H]3[C@@H]1CC[C@@H]2O | inactive
40 | CC(C)CCCC(C)(C)O | inactive

Source: PubChem BioAssay (EPA / NIEHS)
